Columns and labels:
Assay in all cases: DAPPL (digital affinity profiling via proximity ligation, sequencing); 10 mM Tris-HCl pH 7.5, 50 mM NaCl, 1 mM DTT, 4% glycerol, room temperature, 30 min; GST-TFs on glutathione beads, 16-mer random dsDNA library, 0.1% formaldehyde crosslink after washing; high values mean tight binding
Settings in all cases: protein: recombinant; tags: N-terminal GST; dsDNA, one strand shown
ERG = target: T1, ERG (Homo sapiens, UniProt P11308 1-479)
T1 sequence: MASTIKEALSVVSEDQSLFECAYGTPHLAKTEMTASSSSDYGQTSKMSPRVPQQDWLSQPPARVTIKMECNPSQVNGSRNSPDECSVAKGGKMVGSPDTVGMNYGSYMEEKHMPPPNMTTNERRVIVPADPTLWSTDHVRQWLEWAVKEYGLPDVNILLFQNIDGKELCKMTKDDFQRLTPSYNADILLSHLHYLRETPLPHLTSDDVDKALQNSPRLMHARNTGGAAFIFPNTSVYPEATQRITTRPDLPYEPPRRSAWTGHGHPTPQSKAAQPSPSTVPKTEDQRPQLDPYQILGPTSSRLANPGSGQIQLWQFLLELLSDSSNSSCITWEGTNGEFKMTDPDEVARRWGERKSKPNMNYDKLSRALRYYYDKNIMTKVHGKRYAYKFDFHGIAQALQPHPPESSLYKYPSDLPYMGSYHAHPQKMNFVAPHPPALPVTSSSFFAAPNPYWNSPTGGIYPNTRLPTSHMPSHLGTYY
Outline: (§1)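 Sequencing on an Illumina NextSeq500 followed washing, crosslinking with 0.1% formaldehyde, proximity ligation (BsaI/T4 ligase, 1 h, 37 °C) and PCR amplification of pools that had been incubated for 30 min at room temperature with 200 nmole of a random double-stranded 16-mer DNA library in Tris/NaCl/DTT/glycerol buffer. Each pool held DNA-barcoded human transcription factors, expressed in yeast as GST fusions and captured on glutathione beads, plus a tag-only sample. Binding signal is a hexamer's read frequency for a factor divided by its frequency in the tag-only sample.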

SPIB = SPIB (Homo sapiens, UniProt Q01892 1-262)
Sequence of SPIB (Q01892 whole entry): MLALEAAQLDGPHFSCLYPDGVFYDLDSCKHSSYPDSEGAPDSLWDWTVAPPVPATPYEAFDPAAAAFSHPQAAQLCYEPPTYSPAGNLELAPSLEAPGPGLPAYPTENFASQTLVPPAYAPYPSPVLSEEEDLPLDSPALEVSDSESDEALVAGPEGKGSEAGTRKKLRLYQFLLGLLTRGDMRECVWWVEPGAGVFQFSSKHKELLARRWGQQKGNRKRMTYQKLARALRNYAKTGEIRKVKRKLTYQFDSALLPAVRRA
Outline: as §1

ELK4 = target: T2, ELK4 (Homo sapiens, UniProt P28324-2 1-405)
T2 sequence: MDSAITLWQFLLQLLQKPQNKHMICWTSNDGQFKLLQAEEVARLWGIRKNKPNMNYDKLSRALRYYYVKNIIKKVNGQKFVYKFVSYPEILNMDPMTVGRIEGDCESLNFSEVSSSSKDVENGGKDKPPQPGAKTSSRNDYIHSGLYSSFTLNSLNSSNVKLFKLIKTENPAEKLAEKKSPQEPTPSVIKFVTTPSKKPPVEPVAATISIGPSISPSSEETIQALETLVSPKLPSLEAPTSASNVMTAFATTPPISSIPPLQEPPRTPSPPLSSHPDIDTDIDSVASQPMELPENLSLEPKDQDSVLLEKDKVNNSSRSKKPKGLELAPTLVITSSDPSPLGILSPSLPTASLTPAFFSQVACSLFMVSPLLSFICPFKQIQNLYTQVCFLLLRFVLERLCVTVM
Outline: as §1

ETV3L = target: T3, ETV3L (Homo sapiens, UniProt Q6ZN32 1-361)
T3 sequence: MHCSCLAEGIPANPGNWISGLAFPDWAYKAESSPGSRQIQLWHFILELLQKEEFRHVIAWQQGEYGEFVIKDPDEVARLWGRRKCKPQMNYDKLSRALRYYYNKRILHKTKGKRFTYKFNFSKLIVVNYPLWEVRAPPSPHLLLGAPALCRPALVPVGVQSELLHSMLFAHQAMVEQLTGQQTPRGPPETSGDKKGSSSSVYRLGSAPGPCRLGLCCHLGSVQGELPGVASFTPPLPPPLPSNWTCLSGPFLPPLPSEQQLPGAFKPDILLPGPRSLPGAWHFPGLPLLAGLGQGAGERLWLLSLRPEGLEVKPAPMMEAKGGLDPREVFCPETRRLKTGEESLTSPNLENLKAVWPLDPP
Outline: as §1

ETS2 = target: T4, ETS2 (Homo sapiens, UniProt P15036 1-469)
T4 sequence: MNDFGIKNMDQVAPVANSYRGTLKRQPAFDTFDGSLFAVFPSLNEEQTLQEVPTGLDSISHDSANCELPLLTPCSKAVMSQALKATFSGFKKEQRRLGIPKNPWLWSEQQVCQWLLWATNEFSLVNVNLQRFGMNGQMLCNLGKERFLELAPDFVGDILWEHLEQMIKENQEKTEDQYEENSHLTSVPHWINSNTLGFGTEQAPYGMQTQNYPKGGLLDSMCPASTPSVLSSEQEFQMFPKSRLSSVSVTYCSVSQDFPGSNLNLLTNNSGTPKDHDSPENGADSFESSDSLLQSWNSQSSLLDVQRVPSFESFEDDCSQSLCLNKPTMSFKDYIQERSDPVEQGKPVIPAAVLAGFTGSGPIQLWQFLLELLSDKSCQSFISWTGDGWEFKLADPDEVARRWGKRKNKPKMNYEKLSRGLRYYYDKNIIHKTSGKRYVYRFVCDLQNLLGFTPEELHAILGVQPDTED
Outline: as §1

ETV7 = target: T5, ETV7 (Homo sapiens, UniProt Q9Y603 1-341)
T5 sequence: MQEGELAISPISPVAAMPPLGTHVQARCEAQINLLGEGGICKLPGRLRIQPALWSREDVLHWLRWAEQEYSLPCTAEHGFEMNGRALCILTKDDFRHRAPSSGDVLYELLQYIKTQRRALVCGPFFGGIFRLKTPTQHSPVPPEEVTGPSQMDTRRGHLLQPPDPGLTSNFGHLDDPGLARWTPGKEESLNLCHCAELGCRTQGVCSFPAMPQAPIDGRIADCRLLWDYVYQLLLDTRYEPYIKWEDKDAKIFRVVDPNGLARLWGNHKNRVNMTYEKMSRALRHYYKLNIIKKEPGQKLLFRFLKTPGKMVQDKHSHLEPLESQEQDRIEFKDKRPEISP
Outline: as §1

SPI1 = SPI1 (Homo sapiens, UniProt P17947 1-270)
Outline: as §1

FEV = target: T6, FEV (Homo sapiens, UniProt Q99581 1-238)
T6 sequence: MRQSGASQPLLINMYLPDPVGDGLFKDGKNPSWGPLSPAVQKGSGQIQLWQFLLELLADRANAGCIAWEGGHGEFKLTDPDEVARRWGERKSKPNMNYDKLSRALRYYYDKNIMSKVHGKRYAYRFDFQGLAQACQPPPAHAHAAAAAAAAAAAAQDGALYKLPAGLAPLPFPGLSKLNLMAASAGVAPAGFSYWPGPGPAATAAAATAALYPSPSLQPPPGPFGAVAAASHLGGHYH
Outline: as §1

SPDEF = target: T7, SPDEF (Homo sapiens, UniProt O95238 1-335)
T7 sequence: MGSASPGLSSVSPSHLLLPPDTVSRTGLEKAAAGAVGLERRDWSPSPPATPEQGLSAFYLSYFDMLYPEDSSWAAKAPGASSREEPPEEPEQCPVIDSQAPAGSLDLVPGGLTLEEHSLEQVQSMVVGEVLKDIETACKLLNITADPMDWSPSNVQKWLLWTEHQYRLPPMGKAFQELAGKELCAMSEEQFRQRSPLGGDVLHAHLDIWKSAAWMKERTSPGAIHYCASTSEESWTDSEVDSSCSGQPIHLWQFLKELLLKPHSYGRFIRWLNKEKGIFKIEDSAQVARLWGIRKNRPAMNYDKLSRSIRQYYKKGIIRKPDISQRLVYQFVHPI
Outline: as §1

ETV3 = target: T8, ETV3 (Homo sapiens, UniProt P41162-2 1-143)
T8 sequence: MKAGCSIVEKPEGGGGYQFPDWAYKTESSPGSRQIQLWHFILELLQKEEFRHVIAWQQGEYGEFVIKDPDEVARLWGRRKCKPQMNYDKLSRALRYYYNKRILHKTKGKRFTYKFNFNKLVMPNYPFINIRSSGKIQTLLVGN
Outline: as §1

With ACGCGT as the sequence, how does the binding signal (ERG) read?
The binding signal was 1 fold enrichment (6-mer frequency, TF over GST control).

What about the binding signal (SPIB) of the same sequence?
Its binding signal is 1.04 fold enrichment (6-mer frequency, TF over GST control).

And the binding signal (ELK4)?
The binding signal was 1.1 fold enrichment (6-mer frequency, TF over GST control).

And the binding signal (ETV3L)?
The binding signal was 1.02 fold enrichment (6-mer frequency, TF over GST control).

What about the binding signal (ETS2) of the same sequence?
The binding signal was 1.01 fold enrichment (6-mer frequency, TF over GST control).

For GTCATT, which binding signal (ERG) is on record?
The binding signal was 1.03 fold enrichment (6-mer frequency, TF over GST control).

And the binding signal (ELK4)?
Its binding signal is 1.03 fold enrichment (6-mer frequency, TF over GST control).

What about the binding signal (ETV3L) of the same sequence?
The binding signal was 1.01 fold enrichment (6-mer frequency, TF over GST control).

And the binding signal (ETV7)?
The binding signal was 1.01 fold enrichment (6-mer frequency, TF over GST control).

What does the source list for AGTTTA?
binding signal (SPI1): 1.01 fold enrichment (6-mer frequency, TF over GST control); binding signal (ETV3L): 1.09 fold enrichment (6-mer frequency, TF over GST control)

For GTAGCC, which binding signal (SPI1) is on record?
The binding signal was 1.03 fold enrichment (6-mer frequency, TF over GST control).

AGCCCA was tested. Which binding signal (FEV) did it give?
The binding signal was 1.01 fold enrichment (6-mer frequency, TF over GST control).

CCTAGT was tested. Which binding signal (ETS2) did it give?
Its binding signal is 1.06 fold enrichment (6-mer frequency, TF over GST control).

How did the binding signal (SPDEF) turn out when CCGTTA was run?
The binding signal was 1.04 fold enrichment (6-mer frequency, TF over GST control).

What does the source list for CGGCAC?
binding signal (SPDEF): 1.02 fold enrichment (6-mer frequency, TF over GST control); binding signal (ETV3): 1.03 fold enrichment (6-mer frequency, TF over GST control)

With GCGGCT as the sequence, how does the binding signal (ETV3) read?
The binding signal was 1 fold enrichment (6-mer frequency, TF over GST control).

— PMC7862700, “An all-to-all approach to the identification of sequence-specific readers for epigenetic DNA modifications on cytosine”
